# Source: PubChem BioAssay (Tox21)
# Where “and” joins values, the source holds several entries; their conditions need not be identical. Equal entries are not always repeated. Results filed as inconclusive are left out. Where a call stands in place of a potency, no number is given. A structure can be active in one record and inactive in another. Calls of active or inactive are those of the source. Unless noted, calls come from the whole dose curve; as a rule, active = well fitted curve in the direction sought with a large enough effect in the repeat runs; inconclusive = weak or mixed curves; inactive = no such curve, though single readings can be large; an effect the other way counts as inactive or inconclusive.
# Columns and labels:
# [1] = target: Retinoic acid receptor RXR-alpha (Homo sapiens) (UniProt P19793); assay: qHTS assay to identify small molecule agonists of the RXR signaling pathway (AID 1159527; calls by dose curve; note: nearly all actives have a fitted effect of over 35% in size)
# Chain of Retinoic acid receptor RXR-alpha (Homo sapiens) (P19793 whole entry, looked up): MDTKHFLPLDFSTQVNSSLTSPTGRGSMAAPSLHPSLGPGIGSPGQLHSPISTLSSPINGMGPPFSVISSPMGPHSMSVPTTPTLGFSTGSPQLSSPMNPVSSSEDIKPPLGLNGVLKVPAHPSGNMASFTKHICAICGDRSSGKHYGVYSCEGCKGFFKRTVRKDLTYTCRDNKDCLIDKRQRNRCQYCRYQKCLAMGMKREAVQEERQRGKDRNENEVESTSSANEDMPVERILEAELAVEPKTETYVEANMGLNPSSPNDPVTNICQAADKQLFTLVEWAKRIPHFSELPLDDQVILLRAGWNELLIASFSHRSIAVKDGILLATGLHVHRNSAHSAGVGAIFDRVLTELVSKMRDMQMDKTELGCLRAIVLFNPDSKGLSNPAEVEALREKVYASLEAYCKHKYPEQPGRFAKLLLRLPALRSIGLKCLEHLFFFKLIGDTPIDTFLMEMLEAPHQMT
# How it was run: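 qHTS of the Tox21 10K library in GeneBLAzer RXR-alpha HEK 293T cells carrying a beta-lactamase reporter […]; 16 hr treatment, 9-cis retinoic acid as agonist control, FRET read-out.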
# [2] = qHTS assay to identify small molecule agonists of the RXR signaling pathway - cell viability counter screen (AID 1159529); note: series mostly up to about 77 µM; nearly all actives have a fitted effect of over 50% in size
# How it was run: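 Cell viability is measured by CellTiter-Glo luminescence, 30 min at room temperature, in wells already read for beta-lactamase. Engineered HEK 293T cells (RXR-alpha-UAS-bla) are dosed 16 hr at 37 C. Tetraoctyl ammonium bromide serves as positive control.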
# [3] = qHTS assay to identify small molecule antagonists of the retinoid acid receptor (RAR) signaling pathway - cell viability counter screen (AID 1159551); note: nearly all actives have a fitted effect of over 35% in size
# How it was run: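 Retinol-stimulated (1 uM final) C3RL4 cells, compound 6 h, 37 C; readout CellTiter-Glo luminescence (ATP) after 30 min RT incubation.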
# [4] = qHTS assay to identify small molecule antagonists of the estrogen related receptor (ERR) signaling pathway from Tox21 library - cell viability counter screen (AID 1224834); note: nearly all actives have a fitted effect of over 30% in size; note: potency is the fitted concentration of half-maximal effect
# How it was run: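 After 17.5 h of compound exposure at 37 C, ERR cells are incubated with CellTiter-Fluor for 30 min and fluorescence intensity serves as the viability measure.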
# [5] = target: Luciferin 4-monooxygenase (Photinus pyralis) (UniProt P08659); assay: qHTS assay to identify small molecule inhibitors of firefly luciferase (AID 1224835); note: nearly all actives have a fitted effect of over 25% in size; note: potency is the fitted concentration of half-maximal effect
# Chain of Luciferin 4-monooxygenase (Photinus pyralis) (P08659 whole entry, looked up): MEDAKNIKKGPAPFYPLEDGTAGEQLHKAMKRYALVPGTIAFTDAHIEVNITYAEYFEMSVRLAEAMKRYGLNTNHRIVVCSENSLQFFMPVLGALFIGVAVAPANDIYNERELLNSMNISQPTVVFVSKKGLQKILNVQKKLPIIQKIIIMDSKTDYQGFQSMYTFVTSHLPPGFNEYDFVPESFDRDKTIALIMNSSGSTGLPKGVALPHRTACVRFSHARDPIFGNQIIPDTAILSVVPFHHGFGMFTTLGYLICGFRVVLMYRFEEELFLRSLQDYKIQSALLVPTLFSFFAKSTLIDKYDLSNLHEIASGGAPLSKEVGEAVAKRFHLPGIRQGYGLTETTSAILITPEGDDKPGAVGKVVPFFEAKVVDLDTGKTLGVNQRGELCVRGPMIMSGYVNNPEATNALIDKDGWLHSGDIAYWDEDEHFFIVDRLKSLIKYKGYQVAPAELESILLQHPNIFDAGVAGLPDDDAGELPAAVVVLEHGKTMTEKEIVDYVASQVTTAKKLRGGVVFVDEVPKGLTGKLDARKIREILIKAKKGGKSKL
# How it was run: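 Inhibition of purified Photinus luciferase is measured by luminescence. Substrate levels (D-luciferin, ATP) sit at their KM values. Each compound is tested in a concentration series.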
# [6] = qHTS assay to identify small molecule agonists of the constitutive androstane receptor (CAR) signaling pathway - cell viability counter screen (AID 1224836); note: nearly all actives have a fitted effect of over 45% in size; note: potency is the fitted concentration of half-maximal effect
# How it was run: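 Counter screen multiplexed with the CAR reporter readout: HepG2 cells co-transfected with hCAR and the CYP2B6-2.2kb construct receive a 15-concentration compound series and 0.75 uM PK11195 (final), then CellTiter-Fluor fluorescence is read after 23 h.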
# [7] = qHTS assay to identify small molecule antagonists of the constitutive androstane receptor (CAR) signaling pathway - cell viability counter screen (AID 1224837); note: nearly all actives have a fitted effect of over 45% in size; note: potency is the fitted concentration of half-maximal effect
# How it was run: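 Counter screen run in HepG2-CYP2B6-hCAR cells: 4 hr settle, compound titration (15 concentrations) with 50 nM CITCO, 23 hr at 37 C/5% CO2, CellTiter-Fluor fluorescence.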
# [8] = qHTS assay to identify small molecule antagonists of the estrogen related receptor signaling pathway with the pleiotropic PPARgamma coactivator (PGC) from Tox21 10K library - cell viability counter screen (AID 1224840; active = well fitted cell-killing curve with a large enough effect in the repeat runs, not every such curve was filed as active; note: nearly all actives have a fitted effect of over 40% in size; note: potency is the fitted concentration of half-maximal effect)
# How it was run: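 Following seeding of 2,000 PGC/ERR cells/well and 6 hours' incubation, test compounds were delivered in DMSO. The plates then sat 17.5 hours at 37 C before a fluorogenic live-cell protease reagent (CellTiter-Fluor) was read after 30 min.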
# [9] = target: Thyrotropin receptor (Homo sapiens) (UniProt P16473); assay: qHTS assay to identify small molecule agonists of the thyroid stimulating hormone receptor (TSHR) signaling pathway (AID 1224843; calls by dose curve; note: nearly all actives have a fitted effect of over 45% in size)
# Chain of Thyrotropin receptor (Homo sapiens) (P16473 whole entry, looked up): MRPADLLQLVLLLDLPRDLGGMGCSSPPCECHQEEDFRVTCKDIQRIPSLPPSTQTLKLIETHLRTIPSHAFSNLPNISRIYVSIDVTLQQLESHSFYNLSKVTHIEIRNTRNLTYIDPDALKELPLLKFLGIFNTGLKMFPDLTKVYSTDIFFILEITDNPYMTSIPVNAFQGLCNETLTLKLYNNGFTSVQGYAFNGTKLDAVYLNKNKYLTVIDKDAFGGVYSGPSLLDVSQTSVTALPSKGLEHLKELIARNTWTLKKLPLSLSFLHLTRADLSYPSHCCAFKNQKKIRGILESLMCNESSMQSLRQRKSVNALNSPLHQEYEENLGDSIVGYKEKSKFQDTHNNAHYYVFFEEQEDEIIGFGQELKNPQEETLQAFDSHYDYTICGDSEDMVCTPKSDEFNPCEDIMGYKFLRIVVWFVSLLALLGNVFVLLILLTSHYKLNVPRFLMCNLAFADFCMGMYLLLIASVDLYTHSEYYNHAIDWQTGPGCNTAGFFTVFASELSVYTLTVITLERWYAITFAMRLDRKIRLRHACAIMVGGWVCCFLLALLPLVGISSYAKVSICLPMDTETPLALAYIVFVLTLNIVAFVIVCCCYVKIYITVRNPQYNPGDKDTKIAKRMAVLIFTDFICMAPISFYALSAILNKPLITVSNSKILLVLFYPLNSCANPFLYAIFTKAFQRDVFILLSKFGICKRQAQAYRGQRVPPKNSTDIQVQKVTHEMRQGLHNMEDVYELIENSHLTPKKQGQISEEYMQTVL
# How it was run: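 Screening of the Tox21 10K collection used HEK293 cells engineered with TSHR at 800 cells per well. After a 30-min room-temperature compound exposure, HTRF cAMP reagents were added and fluorescence recorded 1 h later.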
# [10] = qHTS assay to identify small molecule agonists of the hypoxia (HIF-1) signaling pathway - cell viability counter screen (AID 1224844; calls by dose curve; note: nearly all actives have a fitted effect of over 50% in size; note: potency is the fitted concentration of half-maximal effect)
# How it was run: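 Cells (HRE-bla ME-180, 2,000 per well) sat 5 hrs at 37C, got compound for 17 hrs, were read for CCF4-AM FRET, and were finally lysed with CellTiter-Glo for a 30 min room-temperature luminescence read.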
# [11] = qHTS assay to identify small molecule antagonists of the estrogen related receptor signaling pathway with the pleiotropic PPARgamma coactivator (PGC) from Tox21 10K library (AID 1224841; call rule not given here; note: actives are mostly falling curves and most rising ones were filed inactive; nearly all actives have a fitted effect of over 50% in size; note: potency is the fitted concentration of half-maximal effect)
# How it was run: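 qHTS antagonist format: PGC/ERR cells, 2k/well, compound in DMSO by pin transfer after 6 h attachment, 18 h treatment at 37 C, One-Glo luminescence read at 30 min.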
# [12] = qHTS assay to identify small molecule antagonists of the retinoic acid receptor (RAR) signaling pathway (AID 1159552; note: nearly all actives have a fitted effect of over 50% in size)
# How it was run: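 Quantitative HTS in C3RL4 RARE-luciferase reporter cells. Compounds were added with 1 uM (final) retinol; luminescence was read after 6 hr.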
# [13] = qHTS assay to identify small molecule agonists of the retinoic acid receptor (RAR) signaling pathway (AID 1159553); note: potency is the fitted concentration of half-maximal effect
# How it was run: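 Reporter readout comes from luciferase under RARE control in C3RL4 cells; compound exposure lasts 6 hr at 37 C in 5% CO2, and luminescence is recorded following a 30 min room-temperature incubation with reagent.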
# [14] = target: Nuclear receptor subfamily 1 group I member 3 (Homo sapiens) (UniProt Q14994); assay: qHTS assay to identify small molecule antagonists of the constitutive androstane receptor (CAR) signaling pathway (AID 1224838);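 note: HepG2 cells stably expressing hCAR with CYP2B6 luciferase reporter stimulated by CITCO; nearly all actives have a fitted effect of over 40% in size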; note: potency is the fitted concentration of half-maximal effect
# Chain of Nuclear receptor subfamily 1 group I member 3 (Homo sapiens) (Q14994 whole entry, looked up): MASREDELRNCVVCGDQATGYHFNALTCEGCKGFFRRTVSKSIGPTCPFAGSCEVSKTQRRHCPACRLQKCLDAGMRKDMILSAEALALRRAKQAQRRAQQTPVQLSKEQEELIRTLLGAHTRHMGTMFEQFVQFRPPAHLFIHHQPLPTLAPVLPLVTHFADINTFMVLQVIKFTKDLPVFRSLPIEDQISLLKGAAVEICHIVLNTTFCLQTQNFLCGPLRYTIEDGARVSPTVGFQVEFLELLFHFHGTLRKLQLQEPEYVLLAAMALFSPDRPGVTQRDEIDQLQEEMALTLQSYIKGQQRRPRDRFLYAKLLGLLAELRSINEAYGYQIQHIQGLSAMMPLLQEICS
# How it was run: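 Cell line: HepG2 double-stable for hCAR and CYP2B6-2.2kb reporter. Agonist: CITCO, 50 nM final. Compounds: 15 concentrations, 24 h, 37 C. Detection: ONE-Glo luminescence.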
# [15] = target: Nuclear receptor subfamily 1 group I member 3 (Homo sapiens) (UniProt Q14994); assay: qHTS assay to identify small molecule agonists of the constitutive androstane receptor (CAR) signaling pathway (AID 1224839); note: nearly all actives have a fitted effect of over 15% in size; note: potency is the fitted concentration of half-maximal effect
# How it was run: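 A 15-concentration quantitative screen uses HepG2 cells co-transfected stably with human CAR and CYP2B6-2.2kb reporter. Treatment lasts 24 h with 0.75 uM PK11195 final present; ONE-Glo luminescence is the signal.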
# [16] = qHTS assay to identify small molecule antagonists of the estrogen related receptor signaling pathway with the pleiotropic PPARgamma coactivator (PGC) cell viability counter screen (AID 1224822; note: series mostly up to about 46 µM)
# How it was run: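 PGC/ERR cells were plated at 2,000 per well and allowed 6 h to settle before compound addition. Following 17.5 h at 37 C, CellTiter-Fluor reagent was added and fluorescence was read 30 min later.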
Structure (SMILES),Potency [1],Potency [2],outcome [3],Potency [4],Potency [5],Potency [6],Potency [7],Potency [8],Potency [9],Potency [10],Potency [11],Potency [12],Potency [13],Potency [14],Potency [15],outcome [16]
COc1ccc(O)cc1,inactive,inactive,inactive,inactive,inactive,inactive,inactive,inactive,inactive,inactive,–,–,–,–,–,–
O=C(O)CCCCC1CCSS1 (centres undefined),inactive,inactive,inactive,inactive,inactive,inactive,inactive,inactive,inactive,inactive,inactive,–,–,–,–,–
CO[C@H]1C=CO[C@@]2(C)Oc3c(C)c(O)c4c(O)c(c(/C=N/N5CCN(C)CC5)c(O)c4c3C2=O)NC(=O)/C(C)=C\C=C[C@H](C)[C@H](O)[C@@H](C)[C@@H](O)[C@@H](C)[C@H](OC(C)=O)[C@@H]1C,inactive,inactive,inactive,27.4 µM (active) and 31 µM (active) and 23.7 µM (active),–,27.4 µM (active),30.8 µM (active),27.4 µM (active),inactive,inactive,48.8 µM (active) and 23.7 µM (active),inactive,inactive,54.8 µM (active) and inactive,inactive,–
COc1cc2c(c(OC)c1OC)-c1ccc(OC)c(=O)cc1[C@@H](NC(C)=O)CC2,–,–,inactive,inactive,inactive,inactive,–,2.4 µM (active) and inactive,–,48.4 µM (active) and inactive,–,inactive,inactive,–,–,inactive
Cc1ccc(O)c(-n2nc3ccccc3n2)c1,inactive,inactive,–,inactive,2.5 µM (active) and 1.59 µM (active) and 3.09 µM (active),inactive,inactive,inactive,inactive,inactive,inactive,inactive,1.52 µM (active) and 1.93 µM (active) and 2.98 µM (active),inactive,24.1 µM (active) and 21.7 µM (active) and 8.41 µM (active),–
Oc1cccc(O)c1,–,inactive,inactive,inactive,inactive,inactive,inactive,inactive,inactive,inactive,18.8 nM (active) and inactive,inactive,inactive,–,–,–
CC1=C(/C=C/C(C)=C/C=C/C(C)=C/C(=O)O)C(C)(C)CCC1,–,inactive,inactive,inactive,39.9 µM (active) and 27.5 µM (active),inactive,inactive,inactive,–,49 µM (active),–,inactive,19.4 nM (active) and 9.7 nM (active) and 84.1 nM (active),inactive,27.3 µM (active) and 24.3 µM (active) and 10.6 µM (active),inactive
CC(=O)OC/C=C(C)/C=C/C=C(C)/C=C/C1=C(C)CCCC1(C)C,–,inactive,inactive,inactive,inactive,inactive,inactive,inactive,inactive,inactive,–,–,–,inactive,inactive,–
